Measurements from PubChem BioAssay (NCATS).
Inconclusive results are not listed. The source made the active and inactive calls. Calls come from the whole dose curve; as a rule, active = well fitted inhibition curve with a large enough effect; inconclusive = small, poorly fitted or top-dose-only effect; inactive = flat fitted curve, though single readings scatter.

Target: Calcium and integrin-binding protein 1 (Homo sapiens) (UniProt Q99828)
Test: Primary qHTS for Identification of Calcium Integrin Binding Protein 1 (CIB1) Competitor (AID 1508620);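 note: GST tagged CIB1 binding a fluorescein labelled alphaIIb integrin peptide tracer; top concentration of the series differs between compounds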
Conditions: CIB1-GST / FITC-alphaIIb peptide fluorescence polarization; series mostly up to 114 µM; activity change, negative = inhibition: at the top concentration
How it was run: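 CIB1-GST (1 uM final) and compound incubated 15 min at room temperature before adding FITC-alphaIIb peptide tracer (100 nM final). Competition for binding read by fluorescence polarization (ex 480, em 540) after another 15 min at room temperature.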
% is set by controls: 0 for no effect and ±100 for the full control effect.

Sequence of Calcium and integrin-binding protein 1 (Homo sapiens) (Q99828 whole entry, looked up): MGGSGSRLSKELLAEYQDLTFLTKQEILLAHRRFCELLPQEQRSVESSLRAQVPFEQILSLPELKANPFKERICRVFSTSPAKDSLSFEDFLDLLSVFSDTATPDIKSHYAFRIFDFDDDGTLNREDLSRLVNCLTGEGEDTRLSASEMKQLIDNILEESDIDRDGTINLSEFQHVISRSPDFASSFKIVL

Compound | activity change, negative = inhibition
Nc1nc(Nc2cc(F)cc(F)c2)nc(NC2CCCC2)n1 | -2.01% (inactive)
Cc1ccc(CNc2ccc(N3CCNCC3=O)cc2)cc1 | 2.31% (inactive)
Cc1ccccc1C(=O)N1CCc2cc(-c3nc(NC(=O)c4ccc5c(c4)OCO5)sc3C)ccc21 | 0.109% (inactive)
Cc1cc(NCc2ccc(NC(=O)Cc3ccc(Cl)c(Cl)c3)cc2)no1 | 7.28% (inactive)
Cc1cc(C)n2ncc(C(=O)Nc3ccccc3)c2n1 | -2.33% (inactive)
COc1cc(NS(=O)(=O)c2ccc(C)cc2)c2ncccc2c1 | -2.95% (inactive)
Cc1nc(C2=NC(c3ccccc3Cl)C3=C(CCCC3=O)N2)cs1 (stereo not given) | -11.2% (inactive)
CN1CCN(Nc2nn3c(=O)c4ccccc4nc3s2)CC1 | 7.99% (inactive)
COc1ccc(CNc2ccc(-c3nc4ccccc4[nH]3)cc2)cc1OC | -9.71% (inactive)
O=C(O)c1ccc2c(c1)C(=O)N([C@H](Cc1ccc(O)cc1)C(=O)O)C2=O | -0.01% (inactive)
CC(=O)Nc1ccc(OCc2cccc(C3Nc4ccccc4C(=O)N3Cc3ccco3)c2)cc1 (stereo not given) | -12.4% (inactive)
CN1CCN(c2nn3c(=O)c4ccccc4nc3s2)CC1 | 0.849% (inactive)
C=CCNc1oc(-c2cccs2)nc1C#N | -7.31% (inactive)
Cc1cc2c(s1)c1cnn(Cc3cc(C(F)(F)F)cc(Cl)c3F)c(=O)c1n2C | 2.08% (inactive)
Cc1cc(C)nc(NC(=S)N2CCN(c3ncccc3Cl)CC2)c1 | -5.09% (inactive)
Cc1cc(N[S+](=O)([O-])c2ccc(NC(=O)Cc3ccc(Cl)nc3)cc2)no1 | -12.3% (inactive)
Cc1ccccc1C(=O)N1CCc2cc(-c3cccc(NC(=O)Cc4ccc5c(c4)OCO5)c3)ccc21 | 0.879% (inactive)
CC(=O)N1CCN(c2ccc(NCc3cccc(C)c3)cc2)CC1 | -15.5% (inactive)
O=[S+]([O-])(c1ccc2ncsc2c1)N1CCN([S+](=O)([O-])c2c(F)cccc2F)CC1 | 6.26% (inactive)
O=C(CNC(=O)c1ccc2cc[nH]c2c1)OC(C(=O)Nc1cc(C(F)(F)F)ccc1Cl)c1ccccc1 (stereo not given) | 0.106% (inactive)

Compound | activity change, negative = inhibition
N#Cc1nc(Nc2cc(F)cc(F)c2)c2ncn(CCN3CCCC3)c2n1 | 6.34% (inactive)
Cc1cc2c(s1)c(C#N)c(C(=O)NCc1ccccc1F)n2C | -1.97% (inactive)
Cc1cc(N2C(=O)c3ccccc3C2=O)n[nH]1 | -7.17% (inactive)
O=C(O)c1ccc2c(c1)C(=O)N([C@H](Cc1ccc(-c3ccccc3)cc1)C(=O)O)C2=O | -10.2% (inactive)
CC(C)(C)OC(=O)Cc1nnc(-c2cc3ccccc3[nH]2)s1 | 2.06% (inactive)
Cc1cc2c(s1)c1cnn(Cc3c(F)c(F)c(C(F)(F)F)c(F)c3F)c(=O)c1n2C | -0.933% (inactive)
O=C(NCc1ccc(Cl)c(Cl)c1)Nc1nnc(-c2ccncc2)s1 | 56.5% (inactive)
Cc1ccc(S(=O)(=O)Nc2cccc3cccnc23)c([N+](=O)[O-])c1 | -0.457% (inactive)
O=C(CN(Cc1cccc2ccccc12)C1CC1)Nc1ccc(N2CCOCC2)cc1 | 5.3% (inactive)
N#Cc1cccc(-c2ccc(CNc3nc(-c4ccccc4C(F)(F)F)nc4ccccc34)cc2)c1 | -2.1% (inactive)
Cc1cccc(CNc2ncnc3ccc(-c4ccccc4Cl)cc23)c1 | 2.68% (inactive)
Cc1cc(C)nc(NC(=S)N2CCN(c3ccc(F)c(F)c3)CC2)c1 | -1.52% (inactive)
N#Cc1ccc(CNc2nc(-c3ccccc3C(F)(F)F)nc3ccccc23)cc1 | 5.03% (inactive)
O=C(OCC#CCSc1nnc(-c2ccc3ccccc3c2)o1)c1ccc(F)cc1 | 0.169% (inactive)
CC(=O)Nc1ccc(NC(=O)c2cnn3c(C)cc(C)nc23)cc1 | -3.54% (inactive)
FC(F)(F)c1ccccc1-c1nc(NCc2ccc(-c3ccc(Cl)cc3)cc2)c2ccccc2n1 | 4.41% (inactive)
c1cncc(-c2ccc(CNc3nc(C4CCCC4)nc4ccccc34)cc2)c1 | 6.46% (inactive)
NC(=O)C1CCN(c2nc(-c3ccc(-c4ccccc4)cc3)cs2)CC1 | 2.07% (inactive)
COC(=O)c1c(-c2ccccc2)no[n+]1[O-] | -3.76% (inactive)
CC(C)(C)OC(=O)N1CCC(c2ccc(NCc3ccc(-c4ccc(C#N)cc4)o3)cc2)CC1 | -0.84% (inactive)
